From PubChem BioAssay (NCATS)
Inconclusive results are not listed. Active and inactive are the calls of the source. Unless noted, calls come from the whole dose curve; as a rule, active = well fitted curve in the direction sought with a large enough effect; inconclusive = small, poorly fitted or top-dose-only effect, or another doubt; inactive = no such curve, though single readings can be large; an effect the other way counts as inactive or inconclusive.

How the values were obtained:
[1] = AP1 Signaling Pathway (AID 357; active = well fitted curve in either direction with a large enough effect, not every such curve was filed as active; note: % is set by controls: 0 for no effect and ±100 for the full control effect); conditions: ME-180 AP-1-bla reporter, EGF-induced, beta-lactamase ratio, 5 h; at 38 µM (top of the series)
In short: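 ME-180 cells with beta-lactamase reporter under AP-1 response element, stimulated with EC50 EGF; compounds tested in titration series, 5 h at 37 °C. CCF4 substrate added 2.5 h at room temperature; 460/530 nm emission ratio gave %activity and AC50.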

[2] = molecular target: Cytochrome P450 1A2 (Homo sapiens) (UniProt P05177); test: p450-cyp1a2 (AID 410; calls by dose curve; note: potency is the fitted concentration of half-maximal effect)
Cytochrome P450 1A2 (Homo sapiens), sequence (P05177 whole entry, looked up): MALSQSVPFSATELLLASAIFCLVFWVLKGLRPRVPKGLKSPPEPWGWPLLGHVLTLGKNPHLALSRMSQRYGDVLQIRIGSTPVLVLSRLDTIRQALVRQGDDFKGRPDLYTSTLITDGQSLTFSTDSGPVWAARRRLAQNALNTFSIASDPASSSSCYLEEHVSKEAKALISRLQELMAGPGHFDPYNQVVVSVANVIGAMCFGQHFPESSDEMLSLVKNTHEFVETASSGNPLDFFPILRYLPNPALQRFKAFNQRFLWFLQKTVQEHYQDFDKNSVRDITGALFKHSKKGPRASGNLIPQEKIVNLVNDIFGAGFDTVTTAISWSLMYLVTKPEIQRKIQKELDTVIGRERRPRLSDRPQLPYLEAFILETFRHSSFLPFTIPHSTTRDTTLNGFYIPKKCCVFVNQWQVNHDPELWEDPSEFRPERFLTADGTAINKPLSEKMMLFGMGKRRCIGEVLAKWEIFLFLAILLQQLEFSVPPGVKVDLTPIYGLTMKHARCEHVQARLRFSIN
In short: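 Human CYP1A2 (20nM) demethylated Luciferin-ME at its Km (100uM) in 100mM KPO4. After 10 min compound preincubation, NADPH regeneration ran the reaction 60 min at room temperature. Luciferin was read by luminescence, normalized to 57 uM furafylline.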

[3] = NFAT Signaling Pathway (AID 444; active = well fitted curve in either direction with a large enough effect, not every such curve was filed as active;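 note: carbachol stimulus at about its EC50 of 1 µM final; % is set by controls: 0 for no effect and ±100 for the full control effect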); conditions: Jurkat NFAT-bla M1, carbachol, beta-lactamase ratio, 5 h; at 38 µM (top of the series)
In short: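 Jurkat cells carrying an NFAT-driven β-lactamase reporter and co-transfected muscarinic M1 receptor were treated with compound plus carbachol (1 uM final, an EC50 level) for 5 h at 37 °C. CCF4 loading followed for 1 h at RT; 460/530 nm ratio gave %activity.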

[4] = Stat Signaling Pathway (AID 446; active = well fitted curve in either direction with a large enough effect, not every such curve was filed as active;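 note: ME-180 cervical cancer cells given 40 pM IL-6 alongside compound; SIE-controlled beta-lactamase reporter measured as 460/530 nm FRET emission ratio; % is set by controls: 0 for no effect and ±100 for the full control effect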); conditions: ME-180 SIE beta-lactamase reporter, IL-6 stimulated, 5 h; at 38 µM (top of the series)
In short: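 ME-180 cells carrying a SIE-driven beta-lactamase reporter are stimulated with 40 pM IL-6 for 5 h at 37C in the presence of compound. The 460/530 nm FRET substrate ratio is read after 2.5 h at RT. Data are normalised to 300 pM IL-6 and to 125 nM JAK inhibitor controls.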

[5] = molecular target: Glucocorticoid receptor (Homo sapiens) (UniProt P04150); test: GR-GFP Redistribution (AID 450;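 active = compounds whose dose series gives a full or clear partial fitted curve of increased nuclear translocation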; note: potency is the fitted concentration of half-maximal effect); conditions: U2OS GR-GFP nuclear translocation, laser cytometry, 2 h
Glucocorticoid receptor (Homo sapiens), sequence (P04150 whole entry, looked up, the tested form may be a part): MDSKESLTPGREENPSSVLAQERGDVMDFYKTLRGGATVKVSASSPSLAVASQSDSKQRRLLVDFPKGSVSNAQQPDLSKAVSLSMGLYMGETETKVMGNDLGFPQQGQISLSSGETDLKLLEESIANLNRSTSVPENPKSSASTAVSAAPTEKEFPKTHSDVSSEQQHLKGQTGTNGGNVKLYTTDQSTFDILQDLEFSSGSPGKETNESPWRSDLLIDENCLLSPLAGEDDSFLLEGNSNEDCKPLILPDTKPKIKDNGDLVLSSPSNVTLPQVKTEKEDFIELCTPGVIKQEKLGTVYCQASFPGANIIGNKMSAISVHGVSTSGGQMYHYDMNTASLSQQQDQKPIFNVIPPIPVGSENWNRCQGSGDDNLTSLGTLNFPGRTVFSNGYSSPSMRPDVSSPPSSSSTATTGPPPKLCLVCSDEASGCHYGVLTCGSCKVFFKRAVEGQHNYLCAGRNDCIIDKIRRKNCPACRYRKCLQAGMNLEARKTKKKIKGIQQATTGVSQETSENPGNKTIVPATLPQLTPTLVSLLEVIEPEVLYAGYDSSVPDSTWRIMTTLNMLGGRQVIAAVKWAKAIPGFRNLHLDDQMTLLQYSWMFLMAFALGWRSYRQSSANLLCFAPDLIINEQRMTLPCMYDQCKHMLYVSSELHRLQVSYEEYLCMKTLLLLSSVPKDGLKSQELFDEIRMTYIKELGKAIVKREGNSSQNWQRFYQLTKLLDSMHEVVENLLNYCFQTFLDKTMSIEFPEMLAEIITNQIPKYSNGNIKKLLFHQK

[6] = molecular target: Glucocorticoid receptor (Homo sapiens) (UniProt P04150); test: GR-EFC Redistribution (AID 451; calls by dose curve; note: potency is the fitted concentration of half-maximal effect); conditions: CHO-K1 GR-EFC translocation, beta-gal luminescence, 2 h
In short: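 CHO-K1 cells stably expressing nuclear-localized β-gal enzyme acceptor and GR fused C-terminally to the enzyme donor fragment; ligand-driven nuclear translocation restores β-gal by complementation. Compounds titrated up to 46 uM final, 2 h at 37 °C; luminescence read.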

[7] = molecular target: Mitogen-activated protein kinase 10 (Mus musculus) (UniProt Q61831); test: JNK3 AlphaScreen Assay (AID 530; active = well fitted curve in either direction with a large enough effect, not every such curve was filed as active;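 note: kinase came from lysate of stimulated human HepG2 cells; signal reports phosphorylation of biotinylated GST-cJun 1-79 at Ser73 with 10 µM ATP; % is set by controls: 0 for no effect and ±100 for the full control effect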)
In short: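 JNK3 came from HepG2 lysates pre-activated with IL-1beta and TNF-alpha and phosphorylated biotinylated GST-cJun (1-79) at 10 uM ATP, pH 7.6, room temperature. Compounds were titrated. AlphaScreen signal used anti-phospho-cJun (Ser73) antibody.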

[8] = molecular target: 3',5'-cyclic-AMP phosphodiesterase 4B (Homo sapiens) (UniProt Q07343); test: qHTS Assay for Inhibitors of PDE-IV (AID 607; active = well fitted activation curve with a large enough effect in the main read-out, with a control signal flat, not every such curve was filed as active; note: % of control where 0% means no effect)
3',5'-cyclic-AMP phosphodiesterase 4B (Homo sapiens), sequence (Q07343 whole entry, looked up): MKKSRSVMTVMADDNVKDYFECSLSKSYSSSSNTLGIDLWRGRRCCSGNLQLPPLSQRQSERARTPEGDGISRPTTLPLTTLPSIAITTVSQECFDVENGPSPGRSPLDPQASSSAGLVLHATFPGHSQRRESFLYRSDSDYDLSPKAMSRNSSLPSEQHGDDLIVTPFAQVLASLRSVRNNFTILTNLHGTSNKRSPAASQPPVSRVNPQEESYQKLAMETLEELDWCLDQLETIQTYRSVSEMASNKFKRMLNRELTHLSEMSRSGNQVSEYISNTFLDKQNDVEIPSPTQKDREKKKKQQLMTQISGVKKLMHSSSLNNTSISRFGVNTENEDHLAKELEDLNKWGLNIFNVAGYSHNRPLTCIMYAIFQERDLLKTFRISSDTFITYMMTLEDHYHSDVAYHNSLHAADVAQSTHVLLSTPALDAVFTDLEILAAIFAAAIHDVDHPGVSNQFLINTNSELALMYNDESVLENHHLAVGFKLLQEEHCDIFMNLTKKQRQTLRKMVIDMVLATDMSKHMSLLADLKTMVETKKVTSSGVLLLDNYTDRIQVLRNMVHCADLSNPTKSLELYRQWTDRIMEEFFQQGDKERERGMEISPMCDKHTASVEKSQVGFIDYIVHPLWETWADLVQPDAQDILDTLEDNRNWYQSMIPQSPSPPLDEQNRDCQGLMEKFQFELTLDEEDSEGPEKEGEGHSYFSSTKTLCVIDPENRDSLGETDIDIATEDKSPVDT
In short: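 HEK293 ACTOne cells with CNG channel (1000/well), endogenous PDE4; membrane potential dye, compounds up to 22.9 uM final. Fluorescence Ex 535/Em 590; RO 20-1724 (100 uM final) as reference.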

[9] = molecular target: Guanine nucleotide-binding protein G(i) subunit alpha-1 (Homo sapiens) (UniProt P63096); test: qHTS Assay for Inhibitors of RGS12 GoLoco Motif Activity (Green Fluorophore) (AID 879);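 note: 0% = labeled peptide with Gαi1 and full inhibition = labeled peptide alone without protein; negative values mean loss of peptide binding seen as reduced polarization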
Guanine nucleotide-binding protein G(i) subunit alpha-1 (Homo sapiens), sequence (P63096 whole entry, looked up): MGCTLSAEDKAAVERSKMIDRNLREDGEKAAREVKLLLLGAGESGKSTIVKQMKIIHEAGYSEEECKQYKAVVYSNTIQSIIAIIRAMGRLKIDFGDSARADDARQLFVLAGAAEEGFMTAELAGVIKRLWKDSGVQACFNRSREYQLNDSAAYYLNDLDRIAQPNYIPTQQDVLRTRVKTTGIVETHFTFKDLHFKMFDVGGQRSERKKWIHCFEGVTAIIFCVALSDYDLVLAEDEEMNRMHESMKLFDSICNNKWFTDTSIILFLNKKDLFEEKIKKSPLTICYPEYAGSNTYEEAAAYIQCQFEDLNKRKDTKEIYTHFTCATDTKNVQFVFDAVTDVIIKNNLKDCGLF
In short: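 Fluorescence polarization assay: 50 nM Gαi1 with 10 nM FITC-labeled RGS12 GoLoco peptide in 10 mM Tris pH 7.5, 150 mM NaCl, 0.1 mM GDP, 0.05% NP40, 10 min at room temperature with compound.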

[10] = qHTS Assay for Identification of Small Molecule Agonists for Thrombopoietin (TPO) Signaling Pathway (AID 917); note: % is set by controls: 0 for no effect and ±100 for the full control effect
In short: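 Murine Ba/F3 cells stably expressing human TPO receptor and a Glycoprotein IIb promoter–luciferase reporter were IL-3-starved overnight, then treated with compounds plus TPO (26 pM final, its EC50) for 24 hrs at 37 C; luminescence was read.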

[11] = molecular target: Muscarinic acetylcholine receptor M1 (Rattus norvegicus) (UniProt P08482); test: qHTS Assay for Antagonists of Acetylcholine Muscarinic M1 Receptor: Kinetic Measurement of Intracellular Calcium Response (AID 943);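 note: Fluo-4 calcium signal as peak divided by basal fluorescence over 4 min; nearly all actives have a fitted effect of over 75% in size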
Muscarinic acetylcholine receptor M1 (Rattus norvegicus), sequence (P08482 whole entry, looked up): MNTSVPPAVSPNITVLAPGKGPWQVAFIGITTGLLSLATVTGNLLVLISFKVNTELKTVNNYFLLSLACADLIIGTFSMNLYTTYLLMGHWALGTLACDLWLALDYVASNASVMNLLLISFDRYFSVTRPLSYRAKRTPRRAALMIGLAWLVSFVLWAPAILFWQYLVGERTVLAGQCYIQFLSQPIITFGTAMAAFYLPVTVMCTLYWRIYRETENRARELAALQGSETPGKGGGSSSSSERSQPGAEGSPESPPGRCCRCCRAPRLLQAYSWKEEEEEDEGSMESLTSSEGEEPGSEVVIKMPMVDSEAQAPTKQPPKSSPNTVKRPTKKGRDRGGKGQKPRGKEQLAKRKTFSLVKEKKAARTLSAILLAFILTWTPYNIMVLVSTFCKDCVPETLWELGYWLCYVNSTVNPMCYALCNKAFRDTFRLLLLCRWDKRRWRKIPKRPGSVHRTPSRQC
In short: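 CHO cells stably expressing rat M1 were loaded with no-wash Fluo-4 dye for 1 h at 37C, pre-incubated 10 min with compound, then challenged with EC80 carbachol (100 nM final); kinetic calcium read 4 min, peak/basal ratio.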

[12] = molecular target: Pyruvate kinase (Leishmania mexicana) (UniProt Q27686); test: qHTS Validation Assay for Inhibitors of Leishmania Mexicana Pyruvate Kinase (AID 945);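 note: 0% = DMSO only neutral control wells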
Pyruvate kinase (Leishmania mexicana), sequence (Q27686 2-499 E452W): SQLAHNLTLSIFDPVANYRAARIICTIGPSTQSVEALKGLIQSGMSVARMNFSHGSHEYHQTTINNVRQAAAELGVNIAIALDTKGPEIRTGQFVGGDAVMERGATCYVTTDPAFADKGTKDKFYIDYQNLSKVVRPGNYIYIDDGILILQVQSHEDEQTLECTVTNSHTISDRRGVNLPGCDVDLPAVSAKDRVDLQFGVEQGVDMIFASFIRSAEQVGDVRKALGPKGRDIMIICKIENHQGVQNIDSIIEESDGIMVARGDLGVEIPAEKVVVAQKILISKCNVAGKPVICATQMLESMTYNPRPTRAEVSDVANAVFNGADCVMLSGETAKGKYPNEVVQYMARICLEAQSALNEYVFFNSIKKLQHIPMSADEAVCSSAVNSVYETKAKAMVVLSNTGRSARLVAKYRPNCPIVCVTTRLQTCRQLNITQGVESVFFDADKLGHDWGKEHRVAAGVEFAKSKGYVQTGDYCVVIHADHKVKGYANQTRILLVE
In short: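 Mutant LmPYK (E451W), 0.2 nM, plus 0.5 mM PEP and 0.1 mM ADP in 50 mM imidazole pH 7.2 containing 0.01% Tween 20 and 0.05% BSA. Incubated 1 h at room temperature; luminescence via PKLight, normalized to DMSO.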

[13] = molecular target: Pyruvate kinase PKM (Homo sapiens) (UniProt P14618); test: qHTS Assay for Activators of Human Muscle Pyruvate Kinase (AID 954; active = well fitted curve in the direction sought with a large enough effect, not every such curve was filed as active;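 note: 0% = uninhibited enzyme and -100% = no enzyme or full thiadiazolimine inhibition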)
Pyruvate kinase PKM (Homo sapiens), sequence (P14618 whole entry, looked up): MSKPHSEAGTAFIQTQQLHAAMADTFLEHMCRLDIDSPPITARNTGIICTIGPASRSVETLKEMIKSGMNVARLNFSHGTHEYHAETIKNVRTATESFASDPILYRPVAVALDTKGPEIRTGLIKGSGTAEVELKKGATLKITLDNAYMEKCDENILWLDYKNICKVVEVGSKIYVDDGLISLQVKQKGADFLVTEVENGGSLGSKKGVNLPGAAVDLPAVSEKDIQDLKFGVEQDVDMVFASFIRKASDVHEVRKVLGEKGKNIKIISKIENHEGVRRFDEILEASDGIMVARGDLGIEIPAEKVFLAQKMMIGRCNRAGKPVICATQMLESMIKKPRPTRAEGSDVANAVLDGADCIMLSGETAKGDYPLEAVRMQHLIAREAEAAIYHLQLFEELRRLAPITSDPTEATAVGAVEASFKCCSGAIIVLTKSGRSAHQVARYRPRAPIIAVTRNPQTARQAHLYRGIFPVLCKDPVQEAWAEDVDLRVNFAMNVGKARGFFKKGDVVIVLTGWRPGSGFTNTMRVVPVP
In short: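 Purified human PKM2 (0.1 nM) with 0.5 mM PEP (Km) and 0.1 mM ADP in 50 mM imidazole pH 7.2, KCl, MgCl2, 1 h at room temperature; ATP formed read by coupled luciferase luminescence. Normalized to no-enzyme/110 uM thiadiazolimine inhibition; 0.3 nM enzyme column for activation.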

[14] = molecular target: Alpha-galactosidase A (Homo sapiens) (UniProt P06280); test: Counterscreen for Glucocerebrosidase Inhibitors: qHTS Assay for Human alpha-Galactosidase at pH 4.5 (AID 992); note: 0% is about no effect
Alpha-galactosidase A (Homo sapiens), sequence (P06280 whole entry, looked up): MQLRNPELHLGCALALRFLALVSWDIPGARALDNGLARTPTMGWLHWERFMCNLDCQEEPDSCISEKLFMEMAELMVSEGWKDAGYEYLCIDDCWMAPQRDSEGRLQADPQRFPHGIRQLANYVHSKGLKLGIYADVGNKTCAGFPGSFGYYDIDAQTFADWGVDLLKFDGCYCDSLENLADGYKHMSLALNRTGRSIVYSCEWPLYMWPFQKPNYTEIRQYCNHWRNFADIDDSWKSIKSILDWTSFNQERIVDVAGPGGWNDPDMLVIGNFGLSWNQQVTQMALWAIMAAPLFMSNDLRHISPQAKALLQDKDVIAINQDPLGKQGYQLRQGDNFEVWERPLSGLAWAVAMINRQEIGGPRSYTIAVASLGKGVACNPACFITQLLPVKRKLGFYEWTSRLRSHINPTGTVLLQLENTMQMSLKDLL
In short: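 Human enzyme (2 nM) with 80 uM 4-methylumbelliferyl alpha-D-galactopyranoside in 50 mM citric acid, 0.005% Tween-20, pH 4.5, 20 min at room temperature. Compounds 0.7 nM–77 uM; fluorescence Ex 365/Em 440 after pH 10 stop; AC50 from Hill fits.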

[15] = molecular target: alpha-glucosidase (Oryza sativa, rice) (UniProt Q653V4); test: Counterscreen for Glucocerebrosidase Inhibitors: qHTS Assay for Rice alpha-Glucosidase at pH 5.0 (AID 997);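 note: 0% = full activity with enzyme and -100% = basal without enzyme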
In short: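 Rice alpha-glucosidase (4 nM final) with 400 uM 4-methylumbelliferyl-alpha-D-glucopyranoside in citrate buffer pH 5.0, 20 min at room temperature, stopped at pH 10; fluorescence 365/440 nm, compounds 0.7 nM–77 uM, AC50 from Hill fits.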

[16] = Validation of Assay for Modulators of Lamin A Splicing (AID 1459; active = well fitted curve in the direction sought with a large enough effect in the signal ratio; the % refers to the signal ratio;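 note: cells exposed to compound for two days before reading; 0% is about no effect; ratio rise marks activators and ratio drop marks inhibitors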)
In short: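 S3 HeLa cells stably expressing a lamin A-EGFP splicing minigene and DsRed2 were seeded at 600 cells/well in Opti-MEM with 2% FBS, pin-dosed, and incubated 48 hrs at 37 °C, 5% CO2. Laser-scanning cytometry (488 nm) gave GFP/RFP total intensity ratio.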

[17] = qHTS Assay for Lipid Storage Modulators (AID 1519; calls by dose curve); conditions: Drosophila S3 cells, BODIPY lipid droplet/cell ratio, laser cytometry, cells loaded with oleic acid
In short: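 Cells seeded at 5,000 per well were treated with compounds over a concentration series and loaded with oleic acid (400 uM, as added). Lipid droplet fluorescence (488 nm excitation, 500-530 nm channel) was read by laser-scanning cytometry and normalized to 20 uM Triacsin C.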

[18] = molecular target: DNA repair nuclease/redox regulator APEX1 (Homo sapiens) (UniProt P27695); test: qHTS Validation Assay for Inhibitors of the Human Apurinic/apyrimidinic Endonuclease 1 (APE1) (AID 1705)
DNA repair nuclease/redox regulator APEX1 (Homo sapiens), sequence (P27695 whole entry, looked up): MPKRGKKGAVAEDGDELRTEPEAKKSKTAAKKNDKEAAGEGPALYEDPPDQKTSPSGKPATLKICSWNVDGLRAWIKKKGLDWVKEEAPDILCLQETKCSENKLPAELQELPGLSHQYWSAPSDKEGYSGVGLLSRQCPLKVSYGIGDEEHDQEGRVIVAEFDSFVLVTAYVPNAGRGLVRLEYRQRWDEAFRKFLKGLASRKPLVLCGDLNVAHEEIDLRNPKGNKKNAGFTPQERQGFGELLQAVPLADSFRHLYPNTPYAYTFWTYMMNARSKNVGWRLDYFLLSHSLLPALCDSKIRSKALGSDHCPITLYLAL
In short: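 Human APE1 was preincubated with compound for 15 min at room temperature, then 50 nM (final) THF-abasic double-stranded DNA substrate bearing 5'-TAMRA and 3'-BHQ-2 was added. Incision-driven fluorescence rise (ex 525/em 598 nm) was read kinetically.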

CCCn1c(=O)c2[nH]c(-c3ccc(OCC(=O)Nc4ccc(C#N)cc4)cc3)nc2n(CCC)c1=O
active: Potency [2] 31.6 µM
inactive: activity change, negative = inhibition [1] -2.44% | activity change, negative = inhibition [3] -7.64% | activity, negative = inhibition [4] -13.8% | Potency [5] > 46 µM | Potency [6] > 46 µM | Potency [7] | Potency [8] | outcome [9] | Potency [10] | Potency [11] | Potency [12] | outcome [13] | outcome [14] | outcome [15] | outcome [16] | activity change, negative = inhibition ([17]; at 57.5 µM (top of the series)) 1.01% | Potency [18]
-12.2%: max response ([17]; measured here: cell count channel max response)
-10.7%: max response ([17]; measured here: lipid channel max response)
